Bioassay records (PubChem BioAssay)
The list is not random: actives were taken first. Their share in the collection is about 4.3%.
DRD3 agonist: agonists of human D3 dopamine receptor; P35462; D3R DiscoveRx beta-arrestin cells, luminescence, 90 min; max activation, %; 410,000 tested, 0.58% active; AID 652048; in the data active = max activation above about 30%
Target sequence (P35462 whole entry, looked up): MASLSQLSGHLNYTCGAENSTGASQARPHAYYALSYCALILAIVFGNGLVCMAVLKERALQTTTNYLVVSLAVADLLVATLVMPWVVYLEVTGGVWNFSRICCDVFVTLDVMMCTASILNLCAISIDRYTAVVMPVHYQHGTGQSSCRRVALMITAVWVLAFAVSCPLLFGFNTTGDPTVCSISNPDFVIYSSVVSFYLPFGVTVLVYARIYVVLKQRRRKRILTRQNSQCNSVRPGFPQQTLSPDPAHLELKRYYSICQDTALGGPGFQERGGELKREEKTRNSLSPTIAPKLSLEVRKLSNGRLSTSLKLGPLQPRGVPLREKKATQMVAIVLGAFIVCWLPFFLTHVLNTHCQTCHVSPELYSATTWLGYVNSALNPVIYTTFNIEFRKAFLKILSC
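Agonist mode: compounds and dopamine controls were applied to plated cells for 90 min at 37 degrees C after an overnight attachment at 1500 cells/well. Luminescent read-out followed 30 - 60 minutes at room temperature with DiscoveRx detection reagent.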
GLP1R ag: GLP-1 receptor (human) agonism | P43220 | HEK293 GLP-1R CRE-luciferase, luminescence, 4-6 h; cells express a hypersensitive GLP-1R form | Potency, µM (doses to about 45.6 µM), hits mostly activators | 380,000 tested, 0.007% active
DRD3 antagonist: D3 dopamine receptor (human) antagonism; P35462; D3R cells, DiscoveRx beta-arrestin luminescence, antagonist mode; stronger effect = lower value; max response, negative = inhibition, %; 360,000 tested, 2.5% active; AID 652054; in the data active = max response below about -50%; inconclusive = no clear call, values can overlap the other calls
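Cells plated overnight at 1500 cells/well, then exposed to library compounds with dopamine controls for 90 minutes at 37 degrees C. DiscoveRx reagent added for 30–60 minutes at room temperature; luminescence read, quantitative HTS format.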
GLP-1R inv ag: inverse agonists of human GLP-1 receptor | HEK293 GLP-1R CRE-luciferase, luminescence, 24 h; GLP-1R form is constitutively active | Potency, µM (top dose mostly 38.3 µM), most hits filed as inhibitors | 410,000 tested, 1.6% active | AID 624417; note: nearly all actives have a fitted effect of over 55% in size
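Stable HEK293 clone (constitutively active GLP-1R + cAMP-response luciferase); 200 cells/uL plated, 12 h pre-culture, compound 24 hr, 37 deg C/5% CO2; detection reagent 12 min RT; luminescence.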
Each line names hits and unclear results; the compound was inactive in the other large screens. Unless noted, calls come from the whole dose curve; as a rule, active = well fitted curve in the direction sought with a large enough effect; inconclusive = small, poorly fitted or top-dose-only effect, or another doubt; inactive = no such curve, though single readings can be large; an effect the other way counts as inactive or inconclusive.

Cc1cccc(/C=N/NC(=O)c2cc(Br)ccc2OCc2ccccc2)n1	GLP-1R inv ag inconclusive
Cc1cccc(C)c1NC(=O)c1ccc2nc(CCc3ccccc3)oc2c1	GLP-1R inv ag inconclusive (no result: GLP1R ag, DRD3 antagonist)
COC(=O)CC1=C(C(=O)OC)C(c2cccs2)C(C#N)=C(N)O1 (stereo not given)	DRD3 antagonist -77
CN(Cc1ccc(Cl)c(Cl)c1)C(=O)c1cccc(S(=O)(=O)N2CCN(Cc3ccccc3)CC2)c1	GLP-1R inv ag 11.2µM
CS(=O)(=O)Cc1ccc(C(=O)N2CCCC2c2cccs2)cc1 (stereo not given)	none
COCCCNC(=S)NC1CC2CCCC(C1)N2Cc1ccco1 (stereo not given)	DRD3 antagonist -150.1
COc1ccccc1-n1c(/C=C/c2c(C)n(C)c3ccccc23)nc2ccccc2c1=O	none (no result: GLP1R ag, DRD3 antagonist)
c1ccc(-n2cc(CN3CCCC(CN4CCCC4)C3)c(-c3ccc4c(c3)OCO4)n2)cc1 (stereo not given)	GLP-1R inv ag 10µM
O=C(NC(c1ccc(-c2ccccc2)cc1)c1cnccn1)C1CCN(CCCOc2ccccc2)CC1 (stereo not given)	DRD3 antagonist -73, GLP-1R inv ag inconclusive
CCN(Cc1ccccc1)C(=O)c1ccc(CS(=O)c2ccccc2C)o1 (stereo not given)	GLP-1R inv ag 10µM
COc1ccc(-c2c(-c3ccccc3OC)sc3ccccc23)cc1OC	GLP-1R inv ag inconclusive
FC(F)(F)c1ccccc1Cc1c(-c2cccc(Cl)c2)nc2ccc(Cl)cn12	DRD3 agonist 56.7
O=C(NCCc1cn2ccccc2n1)c1cc(COc2ccc3ncccc3c2)on1	GLP-1R inv ag 12.6µM
O=C(NC1CCCCC1)/C(=C/c1ccc(Cl)cc1)NC(=O)c1ccccc1	none (no result: GLP1R ag, DRD3 antagonist)
Cc1ccc(-c2nc3ccccc3c(=O)n2Cc2ccccc2)cc1	GLP-1R inv ag 3.55µM
OC(COC1CCCCC1)CN1CCCCC1 (stereo not given)	DRD3 antagonist -72
Cc1cc(-c2nn(-c3ccccc3F)cc2CN2CCN(c3ccccn3)CC2)c(C)s1	DRD3 antagonist -79, GLP-1R inv ag inconclusive
CNC(=S)NNC(=O)COc1cccc(C)c1C	DRD3 antagonist -62
O=C1c2ccccc2S(=O)(=O)c2cc(N3CCN(c4ccccc4)CC3)ccc21	DRD3 agonist 51.7
CC(C)(C#CCN1CCCC1)OCCC#N	none
Nc1[nH]c(=S)[nH]c(=O)c1-c1ccccc1	DRD3 antagonist -56
CC(=O)Nc1ccc(S(=O)(=O)N2CCN(c3ccc(C)c(C)c3)CC2)cc1	none (no result: DRD3 antagonist)
CCc1ccc(C(=O)NC(C(=O)NCC2CCCO2)C(C)C)cc1 (stereo not given)	DRD3 antagonist -88
Cc1nc2c(OCc3cccc(Cl)c3)cccn2c1N(C)Cc1cccs1	GLP-1R inv ag inconclusive
Cc1ccccc1OCCN1CCC(Cc2ccccc2)CC1	DRD3 antagonist -91, GLP-1R inv ag 8.9µM
Cc1ccc(C(=O)NCCSC2CCCCC2)cc1S(=O)(=O)Nc1ccccc1	DRD3 antagonist inconclusive, GLP-1R inv ag 11µM
COc1ccc2cc1Oc1ccc(cc1)C[C@H]1c3c(cc(OC)c4c3Oc3c(ccc5c3[C@H](C2)N(C)CC5)O4)CCN1C	none
COc1ccc(/C=N/Nc2ncnc3sc(C)c(C)c23)cc1	GLP-1R inv ag 8.91µM
Cc1ccc(C)c(N2CCN(CC(=O)Nc3ccc([N+](=O)[O-])cc3C(=O)Nc3ccccc3F)CC2)c1	DRD3 agonist 50
COCCN(C(=O)c1ccccc1F)c1nc(-c2ccc(OC)cc2)cs1	GLP-1R inv ag 10µM
CC(C)(Cc1c[nH]c2ccccc12)NCC(O)COc1ccccc1C#N (stereo not given)	none (no result: DRD3 antagonist, GLP-1R inv ag)
COc1ccc(CCNC(=O)c2cc3n(n2)CCCN(Cc2ccc(C)cc2)C3=O)cc1OC	none (no result: GLP1R ag, DRD3 antagonist)
O=C1C2ON(c3ccccc3)C(c3cccnc3)C2C(=O)N1c1ccc(Cl)c(Cl)c1 (stereo not given)	DRD3 agonist 46.9
Cc1cc(C)cc(NS(=O)(=O)c2ccc3[nH]cc(C(=O)NC4CCCCC4)c(=O)c3c2)c1	GLP-1R inv ag 7.1µM (no result: GLP1R ag, DRD3 antagonist)
O=C(Nc1ccc(Cl)cc1)c1ccc(CN2CCc3ccccc3C2)cc1	none
CCCN(C(=O)CCc1nc(-c2ccc(C)cc2)no1)c1ccc(OCC)cc1	GLP-1R inv ag 11µM (no result: GLP1R ag, DRD3 antagonist)
Oc1c(Br)cc(Br)cc1/C=N/N1CCN(Cc2ccccc2)CC1	DRD3 antagonist -80
Cc1ccc(Cn2c(-c3ccccc3)nc3ccccc32)cc1	GLP-1R inv ag inconclusive (no result: GLP1R ag, DRD3 antagonist)
Cc1ccn(CCNC(=O)C2CCC(=O)N(CCc3ccc(Cl)cc3)C2)n1 (stereo not given)	none
CCCCOC(=O)c1ccc(NC(=O)c2ccc3c(c2)CCCN3S(C)(=O)=O)cc1	GLP-1R inv ag inconclusive (no result: GLP1R ag, DRD3 antagonist)
CCOc1ccc(NS(=O)(=O)c2ccc3[nH]cc(C(=O)NCCc4ccccc4)c(=O)c3c2)cc1	none (no result: GLP1R ag, DRD3 antagonist)
Oc1ccc(CCNc2c3ccccc3nc3ccccc23)cc1O	DRD3 agonist 124
Cc1ccc(-c2nc(CS(=O)(=O)CC(=O)N3CCN(c4cccc(C)c4C)CC3)c(C)o2)cc1	none (no result: GLP1R ag, DRD3 antagonist)
Cc1ccc(Cn2ccsc2=NC(=O)CCl)cc1	GLP-1R inv ag 10µM
CCOC(=O)C1CCN(C2=NC(=O)/C(=C/c3ccc(Cl)cc3)S2)CC1	none
COc1ccc2cc1Oc1ccc(cc1)CC1c3c(cc(OC)c4c3Oc3cc5c(cc3O4)CCNC5C2)CCN1C (stereo not given)	GLP-1R inv ag 5.6µM
O=C(Nc1c(-c2ccccc2)[nH][nH]c1=O)c1ccccc1	none (no result: GLP1R ag)
CN(C)CCCNc1oc(-c2ccccc2Cl)nc1S(=O)(=O)c1ccccc1	DRD3 antagonist -72, GLP-1R inv ag inconclusive
Cn1c(/C=C/c2ccccc2)nc2ccccc21	DRD3 antagonist inconclusive, GLP-1R inv ag 4.47µM
Cn1c(=O)c2c(nc(CN3CCN(C(=O)c4ccco4)CC3)n2Cc2ccccc2)n(C)c1=O	none
O=C(NC1CCCC1)C1CCCN(S(=O)(=O)c2cnc[nH]2)C1 (stereo not given)	none
COc1cccc(NC(=O)COC(=O)c2c3c(nc4ccccc24)CCC(C)C3)c1 (stereo not given)	DRD3 agonist 52.8, GLP-1R inv ag 5.01µM
COC(=O)c1ccc(C(=O)OC)c(NC(=O)c2cnn3c(C(F)F)cc(-c4ccccc4)nc23)c1	none (no result: GLP1R ag, DRD3 antagonist)
CN(C)c1ccc(C(=O)Nc2nc3c(s2)CCCC3)cc1	GLP-1R inv ag 11.2µM
Clc1ccccc1OCc1nnc(-c2ccccc2Br)o1	GLP-1R inv ag inconclusive
CCN1C(=O)c2ccccc2Sc2ccc(C(=O)NCCC(C)C)cc21	GLP-1R inv ag inconclusive
